Hit rate of the full screen: of about 31,000 compounds, about 360 (1.2%) were called active. The rule behind the calls is not given here. The entries come from a sample that favours actives as a whole.
Target: DNA-binding protein inhibitor ID-4 (Homo sapiens) (UniProt P47928)
Test: PubChem AID 624137;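 note: a binder raises fluorescence above local background on the spot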
Conditions: small molecule microarray, Flag-ID4 binding, fluorescence F/B

Chain of DNA-binding protein inhibitor ID-4 (Homo sapiens) (P47928 whole entry, looked up): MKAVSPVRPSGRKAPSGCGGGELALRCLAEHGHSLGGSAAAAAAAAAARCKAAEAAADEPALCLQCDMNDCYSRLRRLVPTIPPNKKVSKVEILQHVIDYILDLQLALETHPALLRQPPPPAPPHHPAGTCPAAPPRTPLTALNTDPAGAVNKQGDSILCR

SMILES	outcome
CC(C)NC(=O)N(C)C[C@@H]1Oc2ncc(C#CC3CC3)cc2C(=O)N([C@@H](C)CO)C[C@H]1C	inactive
C[C@@H]1CN([C@@H](C)CO)S(=O)(=O)c2ccc(-c3ccc(C(=O)N(C)C)cc3)cc2O[C@@H]1CN(C)Cc1ccccc1C(=O)O	inactive
CC(=O)N[C@@H]1C=C[C@H](CC(=O)NCC2CCCCC2)O[C@H]1CO	inactive
O=C(C[C@@H]1C[C@@H]2c3cc(NS(=O)(=O)c4ccc(F)cc4)ccc3O[C@@H]2[C@@H](CO)O1)N1CCOCC1	inactive
COc1cccc(-c2cnc3c(c2)C(=O)N([C@@H](C)CO)C[C@@H](C)[C@@H](CN(C)Cc2ccc(C(=O)O)cc2)O3)c1	inactive
C[C@@H]1CN([C@H](C)CO)C(=O)c2cc(C3=CCCC3)cnc2O[C@H]1CN(C)C	inactive
COCC(=O)N[C@H]1C=C[C@H](CC(=O)N2CCCCC2)O[C@H]1CO	inactive
O=C(C[C@@H]1CC[C@@H](NC(=O)C2CC2)[C@@H](CO)O1)NCc1ccccc1Cl	inactive
O=C(C[C@@H]1C[C@H]2c3cc(NC(=O)C4CCOCC4)ccc3O[C@H]2[C@H](CO)O1)NCc1ccc2c(c1)OCO2	inactive
O=C(N[C@@H]1CC[C@@H](CC(=O)N2CCc3ccccc3C2)O[C@H]1CO)C1CCC1	inactive
CC(C)C#Cc1ccc2c(c1)O[C@@H](CN(C)CC1CCOCC1)[C@H](C)CN([C@H](C)CO)S2(=O)=O	inactive
CN(C)c1ccc2c(c1)[C@@H]1C[C@@H](CC(=O)NCc3ccccn3)O[C@H](CO)[C@@H]1O2	inactive
CC(C)NC(=O)N(C)C[C@H]1Oc2cc(-c3cncnc3)ccc2S(=O)(=O)N([C@@H](C)CO)C[C@H]1C	inactive
C[C@H]1CN([C@@H](C)CO)C(=O)c2cc(C#Cc3ccccc3F)cnc2O[C@H]1CN(C)C	inactive
Cc1ccc(-c2ccc3c(c2)O[C@H](CN(C)C)[C@@H](C)CN([C@@H](C)CO)S3(=O)=O)cc1	inactive
COc1ccc(CN(C)C[C@H]2Oc3ccc(NC(=O)Cc4ccccc4)cc3CC(=O)N([C@@H](C)CO)C[C@@H]2C)cc1	inactive
O=C(C[C@@H]1C=C[C@@H](NC(=O)c2cccnc2)[C@H](CO)O1)NCCN1CCCCC1	inactive
CCCN(C)C[C@@H]1Oc2ncc(C#CC3CC3)cc2C(=O)N([C@H](C)CO)C[C@H]1C	inactive
C[C@H]1CN([C@@H](C)CO)C(=O)c2cc(Br)cnc2O[C@H]1CN(C)CC1CCCC1	inactive
COc1cccc(S(=O)(=O)N[C@H]2C=C[C@H](CC(=O)NC3Cc4ccccc4C3)O[C@@H]2CO)c1	inactive
CCC(=O)N(C)C[C@H]1Oc2cc(/C=C/c3ccccc3)ccc2S(=O)(=O)N([C@H](C)CO)C[C@H]1C	inactive
CC(C)C#Cc1cnc2c(c1)C(=O)N([C@H](C)CO)C[C@@H](C)[C@H](CN(C)Cc1ccccc1)O2	inactive
COCC#Cc1ccc2c(c1)O[C@H](CN(C)CC1CC1)[C@H](C)CN([C@H](C)CO)S2(=O)=O	inactive
C[C@@H]1CN([C@H](C)CO)S(=O)(=O)c2ccc(C#CCN(C)C)cc2O[C@@H]1CN(C)C	inactive
O=C(CCN1CCCCC1)N[C@@H]1C=C[C@@H](CC(=O)N2CCC(Cc3ccccc3)CC2)O[C@H]1CO	inactive
CC(C)NC(=O)N(C)C[C@@H]1Oc2ccc(N(C)C)cc2C(=O)N([C@@H](C)CO)C[C@H]1C	inactive

SMILES	outcome
CNC[C@H]1Oc2cc(C#CC3CCCC3)ccc2S(=O)(=O)N([C@H](C)CO)C[C@@H]1C	inactive
C[C@@H]1CN([C@@H](C)CO)S(=O)(=O)c2ccc(C#CCC3CCCC3)cc2O[C@@H]1CN(C)C	inactive
COc1ccc(NC(=O)Cc2nc(-c3cc4ccccc4oc3=O)cs2)cc1	inactive
C[C@H](CO)N1C[C@H](C)[C@H](CN(C)C(=O)c2ccncc2)Oc2cc(C#CC3(O)CCCC3)ccc2S1(=O)=O	inactive
C[C@H](CO)N1C[C@H](C)[C@H](CN(C)CC2CC2)Oc2cc(-c3ccc(F)cc3)ccc2S1(=O)=O	inactive
CN1CCN(CC(=O)Nc2sc3c(c2C#N)CCC(C(C)(C)C)C3)CC1 (stereo not drawn)	inactive
C[C@H](CO)N1C[C@H](C)[C@H](CN(C)C)Oc2cc(C#Cc3ccccc3F)ccc2S1(=O)=O	inactive
CO[C@@H]1CN(C)C(=O)c2ccc(NC(=O)C3CC3)cc2OC[C@@H](C)N(CC2CCOCC2)C[C@H]1C	inactive
COc1ccccc1-c1cnc2c(c1)C(=O)N([C@H](C)CO)C[C@H](C)[C@H](CN(C)Cc1cccnc1)O2	inactive
C[C@H](CO)N1C[C@H](C)[C@H](CN(C)Cc2ccncc2)Oc2ccc(NC(=O)Cc3cn(C)c4ccccc34)cc2CC1=O	inactive
COc1cccc(-c2ccc3c(c2)O[C@H](CN(C)Cc2ccncc2)[C@H](C)CN([C@H](C)CO)S3(=O)=O)c1	inactive
Cc1ccccc1NS(=O)(=O)c1cccc(C(=O)Nc2ccccc2[N+](=O)[O-])c1	inactive
C[C@@H]1CN([C@H](C)CO)C(=O)c2cc(C#CC3CC3)cnc2O[C@H]1CN(C)C(=O)CC1CC1	inactive
C/C=C/c1ccc2c(c1)O[C@H](CN(C)C)[C@H](C)CN([C@H](C)CO)S2(=O)=O	inactive
Cc1cccc(NC(=O)CSc2nnc(-c3ccccc3)n2C2CCCCC2)c1C	inactive
O=C(C[C@@H]1C=C[C@@H](NC(=O)Nc2cccc(F)c2)[C@H](CO)O1)NCC1CCCCC1	inactive
CCCN(C)C[C@@H]1Oc2ncc(-c3ccccc3F)cc2C(=O)N([C@@H](C)CO)C[C@@H]1C	inactive
C[C@@H]1CN([C@H](C)CO)C(=O)c2ccccc2-c2ccccc2CO[C@@H]1CN(C)S(=O)(=O)CC(F)(F)F	inactive
CCC1=NN(C(=O)C(C)C)C(O)(c2ccc(Br)cc2)C1 (stereo not drawn)	inactive
CO[C@@H](CN(C)C(=O)c1cnccn1)[C@@H](C)CN([C@@H](C)CO)S(=O)(=O)c1ccc(F)cc1	inactive
C[C@H](CO)N1C[C@H](C)[C@H](CN(C)C(=O)C2CCCCC2)Oc2ncc(C#CC3CC3)cc2C1=O	inactive
O=C(C[C@H]1C=C[C@H](NS(=O)(=O)c2ccc(F)cc2)[C@H](CO)O1)NCc1ccncn1	inactive
COC(=O)C[C@@H]1C[C@H]2c3cc(NC(=O)NC4CCCC4)ccc3O[C@H]2[C@H](CO)O1	inactive
C[C@@H]1CN([C@H](C)CO)C(=O)c2cc(-c3ccncc3)cnc2O[C@H]1CN(C)C	inactive
CCCN(C)C[C@@H]1Oc2cc(-c3cccc(C#N)c3)ccc2S(=O)(=O)N([C@@H](C)CO)C[C@@H]1C	inactive
Cc1cc(C)c(OCC(=O)Nc2cccnc2)c(Br)c1	inactive

SMILES	outcome
C[C@@H]1CN([C@H](C)CO)C(=O)c2cc(Br)cnc2O[C@@H]1CN(C)C(=O)C1CC1	inactive
Cc1ccccc1-c1ccc2c(c1)O[C@H](CN(C)C)[C@@H](C)CN([C@H](C)CO)S2(=O)=O	inactive
C[C@@H]1CN([C@H](C)CO)C(=O)c2cc(-c3cccc(F)c3)cnc2O[C@@H]1CN(C)C	inactive
COC(=O)Cc1csc(Nc2c(C)n(C)n(-c3ccccc3)c2=O)n1	inactive
CNC[C@@H]1Oc2cc(C#Cc3ccc(F)cc3)ccc2S(=O)(=O)N([C@@H](C)CO)C[C@H]1C	inactive
O=C(C[C@H]1CC[C@@H](NC(=O)Nc2cc(F)ccc2F)[C@@H](CO)O1)NCc1ccncn1	inactive
O=[N+]([O-])c1ccccc1CN1CCN(Cc2cccc(Oc3ccccc3)c2)CC1	inactive
COc1ccccc1-c1cnc2c(c1)C(=O)N([C@@H](C)CO)C[C@H](C)[C@H](CN(C)C(=O)c1ccncc1)O2	inactive
O=C(OCCN1CCCCC1)c1cccc(COc2ccc3ccccc3c2)c1	inactive
C[C@@H]1CN([C@@H](C)CO)C(=O)c2cc(C3=CCCC3)cnc2O[C@H]1CN(C)Cc1ccccc1F	inactive
C[C@@H](O)C#Cc1cnc2c(c1)C(=O)N([C@@H](C)CO)C[C@H](C)[C@@H](CN(C)CC1CCCCC1)O2	inactive
CN1CCN(C(=O)C[C@H]2CC[C@@H](NC(=O)c3ccc4c(c3)OCO4)[C@H](CO)O2)CC1	inactive
CCNC(=O)C[C@@H]1CC[C@H](NC(=O)C2CCC2)[C@@H](CO)O1	inactive
CCn1c(SCC(=O)Nc2sc3c(c2C#N)CCCC3)nnc1-c1ccccc1O	active
C[C@@H]1CN([C@@H](C)CO)C(=O)Cc2cc(NC(=O)Cc3cn(C)c4ccccc34)ccc2O[C@H]1CN(C)C(=O)NC1CCCCC1	inactive
CNC[C@@H]1Oc2cc(C#CC3CCCC3)ccc2S(=O)(=O)N([C@@H](C)CO)C[C@@H]1C	inactive
COc1ccc(CN(C)C[C@@H]2Oc3ccc(NC(=O)Nc4ccc5c(c4)OCO5)cc3CC(=O)N([C@H](C)CO)C[C@H]2C)cc1	active
O=[N+]([O-])c1ccccc1/C=C/CN1CCC(O)CC1	active
O=C(C[C@@H]1C=C[C@H](NC(=O)Nc2ccccc2F)[C@H](CO)O1)NCc1ccc(F)cc1	inactive
Cn1cnc(S(=O)(=O)N[C@H]2C=C[C@H](CC(=O)NCC3CCCCC3)O[C@@H]2CO)c1	inactive
COc1ccccc1-c1ccc2c(c1)O[C@H](CN(C)C(=O)c1cccnc1)[C@@H](C)CN([C@H](C)CO)S2(=O)=O	inactive
COc1ccc(CN(C)C[C@@H]2Oc3ccc(NC(=O)Nc4ccc(OC)cc4)cc3CC(=O)N([C@H](C)CO)C[C@H]2C)cc1	inactive
O=C(C[C@H]1C=C[C@@H](NC(=O)Nc2cc(F)ccc2F)[C@H](CO)O1)NCCCN1CCOCC1	inactive
CN(C)C(=O)C[C@H]1C=C[C@@H](NC(=O)C2CCC2)[C@@H](CO)O1	inactive
CC(=O)N(C)C[C@@H]1Oc2cc(-c3ccncc3)ccc2S(=O)(=O)N([C@@H](C)CO)C[C@H]1C	inactive
C[C@H]1CN([C@@H](C)CO)C(=O)c2cc(Br)cnc2O[C@@H]1CN(C)C(=O)c1ccccc1F	inactive
